The list is not random: actives were taken first. Their share in the collection is about 2.8%.
PI4K2A block – qHTS for small molecular inhibitors of PI4K2A. Phosphatidylinositol 4-kinase type 2-alpha (Homo sapiens), Q9BTU6. purified PI4K2A, ADP-Glo luminescence, 1 h; stronger effect = lower value. activity change, negative = inhibition, % at 76.9 µM. 420,000 compounds, 0.13% hits. AID 1346378, 2018; in the data active = activity change below about -50%; inconclusive = mostly about -30% to -49%
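PI4K2A activity was measured by ADP-Glo luminescence: enzyme (4 ug/mL stock) and phosphatidylinositol (1.2 mM stock) in Tris pH 7.5/MgCl2/EGTA/Triton X-100 buffer were reacted with ATP (300 microM stock) for one hour at ambient temperature.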
PI5P4Ka inh – qHTS for Inhibitors of phosphatidylinositol 5-phosphate 4-kinase (PI5P4K); Phosphatidylinositol 5-phosphate 4-kinase type-2 alpha (Homo sapiens), P48426; PI5P4Kalpha enzyme, ADP-Glo luminescence, 60 min; stronger effect = lower value; max response, %; 330,000 compounds, 1.2% hits; AID 652105, 2013; active = max response of -50% or lower; inconclusive = between -30% and -50%; inactive = -30% or higher; also: value at the top dose of about 77 µM
Target sequence (P48426 whole entry, looked up): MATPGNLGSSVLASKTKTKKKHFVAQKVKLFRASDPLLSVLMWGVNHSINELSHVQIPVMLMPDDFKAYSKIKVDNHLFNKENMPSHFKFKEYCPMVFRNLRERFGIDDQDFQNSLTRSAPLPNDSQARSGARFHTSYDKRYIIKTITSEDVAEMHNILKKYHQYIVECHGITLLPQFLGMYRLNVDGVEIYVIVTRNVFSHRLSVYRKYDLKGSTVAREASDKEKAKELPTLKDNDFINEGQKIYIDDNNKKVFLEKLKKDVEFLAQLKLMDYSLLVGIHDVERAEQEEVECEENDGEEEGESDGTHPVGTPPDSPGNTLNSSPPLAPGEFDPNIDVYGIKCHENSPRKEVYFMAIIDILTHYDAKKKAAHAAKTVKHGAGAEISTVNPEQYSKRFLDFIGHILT
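Human PI5P4Kalpha with substrate in 0.038 M HEPES pH 7.4, 0.28 mM EGTA, 0.1% CHAPS, 5% DMSO; reaction started with 5 microM ATP (final), 60 min at room temperature. ADP formed read by ADP-Glo luminescence.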
Pol kappa inh-1 – qHTS for Inhibitors of Polymerase Kappa | 400,000 compounds, 0.53% hits | DNA polymerase kappa (Homo sapiens), Q9UBT6 | Potency, µM (series often up to 107 µM), usual class: inhibitors | purified Pol kappa, fluorescent DNA synthesis assay, 10 min
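Kinetic fluorescence screen: compound preincubated 15 min RT with 10 nM enzyme; 50 nM substrate (final) initiates; reads at 0/10 min.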
POLB inh – qHTS Assay for Inhibitors of DNA Polymerase Beta. AID 485314, 2010. Pol beta primer extension/strand displacement, fluorescence kinetic. P06746. 340,000 compounds, 1.3% hits. Potency, µM (series often up to 114 µM), actives largely listed as inhibitors
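Values derive from four-parameter Hill fits of normalized kinetic data: reads at 0 and 10 min following addition of 50 nM substrate to 10 nM Pol beta preincubated 15 min with compound.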
POLI inh – qHTS for Inhibitors of Polymerase Iota. Pol iota fluorescent replication assay, 10 min. Potency, µM (doses to about 115 µM), hits mostly inhibitors. 390,000 compounds, 1% hits. AID 588590, 2011
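Fluorescent replication assay read twice, at 0 min and 10 min after adding 50 nM (final) substrate. Enzyme (10 nM) and compounds were first incubated 15 min at room temperature; enzyme-free buffer wells were negative controls.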
Pol eta inh-1 – qHTS for Inhibitors of Polymerase Eta. DNA polymerase eta (Homo sapiens), Q9Y253. recombinant Pol eta, fluorescent DNA replication assay. Potency, µM (series often up to 114 µM), hits mostly inhibitors. 390,000 compounds, 1.2% hits. AID 588591, 2011
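Pol eta (10 nM) was preincubated with compounds for 15 min at room temperature, after which fluorescent replication substrate (50 nM final) was added to start the reaction. Fluorescence was read kinetically at 0 and 10 min.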
TbPGK inh – qHTS for inhibitors of Phosphogylcerate Kinase: Hit Validation Screen | shares compounds with Pol kappa inh-1 | TbPGK coupled GAPDH assay, Kinase-Glo luminescence | Potency, µM (highest dose often 57.5 µM), hits mostly inhibitors | 500 compounds, 79% hits | AID 686980, 2013; also: nearly all actives have a fitted effect of over 65% in size
Pol iota confirm – qHTS for Inhibitors of Polymerase Iota: Confirmatory Assay for Cherry-picked Compounds; shares compounds with Pol kappa inh-1; Pol iota primer extension, TAMRA/BHQ fluorescence; Potency, µM, usual class: inhibitors; 1,500 compounds, 77% hits
Pol kappa inh-2 – qHTS for Inhibitors of Polymerase Kappa: Confirmatory Assay for Cherry-picked Compounds; shares compounds with Pol eta inh-1; purified Pol-kappa, fluorescent strand-displacement substrate; Potency, µM, usual class: inhibitors; 920 compounds, 76% hits; AID 720501, 2013
Pol eta inh-2 – qHTS for Inhibitors of Polymerase Eta: Confirmatory Assay for Cherry-picked Compounds; 2,600 compounds, 64% hits; Pol eta primer extension, TAMRA/BHQ fluorescence, 10 min; shares compounds with Pol eta inh-1; Potency, µM, actives largely listed as inhibitors; AID 720502, 2013
Hits are given with their value; i = inactive; ? = inconclusive; nt = no result shown; [ ] = another dose, or the depositor's remark. Unless noted, calls follow the shape of the dose curve; as a rule, active = well fitted curve in the direction sought with a large enough effect; inconclusive = small, poorly fitted or top-dose-only effect, or another doubt; inactive = no such curve, though single readings can be large; an effect the other way counts as inactive or inconclusive.

SMILES	PI4K2A block	PI5P4Ka inh	Pol kappa inh-1	POLB inh	POLI inh	Pol eta inh-1	Pol iota confirm	Pol eta inh-2	others
CCCOc1ccc(-c2nonc2NC(=O)COc2ccc(C)cc2)cc1OCCC	i	nt	i	i	i	i	nt	nt
COc1ccc(OC)c(NC(=O)CSc2nc3[nH]c(=O)cc(O)c3s2)c1	i	?	i	nt	?	?	nt	nt
COC(=O)C1=C(C)N(Cc2ccccc2)C(=NCC2CC2)N[C@H]1c1ccc(Br)cc1	nt	nt	nt	i	nt	nt	nt	nt
O=C(O)COc1ccc2c(c1)O/C(=C\c1ccco1)C2=O	i	?	79µM	32µM	11µM	5µM	27	30	Pol kappa inh-2=6.7
C/C(C/C(C)=C1/SC(=S)NC1=O)=C1\SC(=S)NC1=O	i	-105	20µM	16µM	3.5µM	3.5µM	30	6
O=C(Cc1cccs1)N/N=C/C=C/c1ccco1	i	-58	79µM	18µM	28µM	8.9µM	?	?	Pol kappa inh-2=30
O=C1NC(=S)N/C1=C/c1cccc([N+](=O)[O-])c1	i	i	i	i	i	?	nt	nt
CN(C)S(=O)(=O)c1cc(NC(=O)COC(=O)/C=C/c2ccco2)ccc1Cl	i	-71	32µM	?	?	25µM	nt	67	TbPGK inh=i
COc1ccc(-c2nnn3c2Cn2c4ccccc4c(=O)n2[C@@H](C)C3)cc1	i	nt	nt	nt	nt	nt	nt	nt
COCCOC(=O)N1CCCCC1c1cc(C(=O)NCc2ccc(Cl)c(Cl)c2)no1 (stereo not drawn)	i	i	nt	nt	nt	nt	nt	nt
CC(=O)N[C@@H](CCC(N)=O)C(=O)O	i	nt	nt	nt	nt	nt	nt	nt
CC(/C=C/c1ccccc1F)=N\NC(=O)c1ccccc1	i	i	i	i	i	i	nt	nt
Cc1cc2c(c(=O)n1Cc1ccccc1)C1O[C@](c3ccsc3)(Cc3ccccc31)O2	nt	nt	nt	i[22.9 µM]	nt	nt	nt	nt
Cc1ccc2c(/C=C/c3ccc(N(C)C)cc3)ccnc2c1C	nt	nt	i	nt	i	nt	nt	nt
Cc1ccc(N=Nc2c(N)nn3c(N)c(C#N)c(C)nc23)cc1	i	?	79µM	22µM	?	?	42	?
O=c1cc(-c2ccccc2F)[nH]c2cc3c(cc12)OCO3	i	nt	i	nt	nt	nt	nt	nt
O=C(CCCN1C(=O)/C(=C/c2ccco2)SC1=S)Nc1ccccc1C(=O)O	i	-82	?	i	22µM	11µM	34	19	Pol kappa inh-2=8.4
CCOC(=O)C1=C(COC(=O)/C=C/c2ccco2)NC(=O)NC1C (stereo not drawn)	i	-54	50µM	nt	14µM	11µM	19	27
CCCCN(C(=O)c1cc2c(s1)CCC2)c1c(N)n(CC(C)C)c(=O)[nH]c1=O	i	?	79µM	nt	45µM	?	?	?
Cc1c(Cl)cccc1NS(=O)(=O)c1ccc2c(c1)C1C=CCC1C(c1ccc(C(=O)O)cc1)N2 (stereo not drawn)	i	-102	2.8µM	22µM	?	2µM	38	6.7
O=C(CSc1nnc(SCc2ccc(Cl)cc2)s1)N/N=C/c1c[nH]c2ccccc12	i	i	?	8.9µM	10µM	3.2µM	8.4	19
Cc1c(C(=O)O)sc2nc(CSc3ncc(C(F)(F)F)cc3Cl)[nH]c(=O)c12	i	?	i	40µM	?	32µM	?	67
COc1ccccc1Nc1cc2ccccc2c(=O)[nH]1	nt	nt	nt	nt	nt	nt	42	27
Cc1cnc(CNc2ccnc(-c3ccccc3C(F)(F)F)n2)cn1	nt	nt	i	nt	nt	nt	nt	nt
COc1ccc(OC)c(CNC(=O)C2COc3ccccc3C2)c1 (stereo not drawn)	i	nt	i	i	i	i	nt	nt
SMILES	PI4K2A block	PI5P4Ka inh	Pol kappa inh-1	POLB inh	POLI inh	Pol eta inh-1	Pol iota confirm	Pol eta inh-2	others
C/C=C(/C(=C/C)c1ccc(OC(C)=O)cc1)c1ccc(OC(C)=O)cc1	i	nt	nt	nt	nt	nt	nt	nt
Cc1ccc(NC(=O)Cn2c(=O)n(CCC(=O)NCc3ccc4c(c3)OCO4)c(=O)c3sccc32)c(C)c1	i	nt	i	?	i	i	nt	nt
O=C1C(Cl)=C(NC(=O)c2ccccc2)C(=O)C(Cl)=C1NC(=O)c1ccccc1	i	-84	i	i	1.6µM	i	24	85
CC(C)CSc1ncccc1-c1nc2ccccc2[nH]1	i	nt	nt	nt	nt	nt	nt	nt
O=C(Nc1ccc(Cl)cc1Cl)[C@@H]1CC=C[C@@H]2CCN(C3CCCCC3)C(=O)[C@@H]21	nt	nt	i	nt	i	nt	nt	nt
Nc1ncnc2oc(-c3ccco3)c(-c3ccco3)c12	?	nt	25µM	6.3µM	?	40µM	42	85
COc1cc(/C=C2\CCc3c2nc2ccccc2c3C(=O)O)cc(OC)c1OC	i	-62	45µM	3.2µM	10µM	3.2µM	21	15
N#Cc1ccc(CN2CCC3(CC2)CCN(S(=O)(=O)c2ccccc2)CC3)cc1	nt	nt	i	nt	nt	nt	nt	nt
O=[N+]([O-])c1ccc2[nH]c(=S)[nH]c2c1	i	i	i	nt	i	i	nt	nt
O=C(COC(=O)c1ccccc1)Nc1ncc([N+](=O)[O-])s1	i	-74	22µM	nt	2.2µM	0.79µM	2.7	1.7	TbPGK inh=3.3µM;Pol kappa inh-2=0.75
CCn1c2ccccc2c2cc(NC(=O)c3cc4c(C)nn(-c5ccccc5)c4s3)ccc21	i	nt	nt	nt	nt	nt	nt	nt
CCN(CC)CCCNc1nc2ccccc2c2[nH]c3ccc(OC)cc3c12	i	i	18µM	nt	18µM	10µM	3	30	Pol kappa inh-2=3.4
